# Measurements from PubChem BioAssay.
# Records with an inconclusive call do not appear. Active and inactive are the calls of the source.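 The calls were made as follows, unless noted: active = efflux inhibition above 0.42, the validation set average plus 4 SD; inconclusive = no clear call, values can overlap the other calls; inactive = the rest.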
# How the values were obtained:
# [1] = yeast TOR pathway RPL19A-GFP modulators, primary screen, cell-based, S. cerevisiae, multiplex flow cytometry (AID 1862; in the data active = percent of DMSO control GFP below about 86%;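 also: lower values mimic rapamycin by blocking the RPL19A rise seen in DMSO cells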); details: S. cerevisiae RPL19A-GFP strain, flow cytometry fluorescence, 3 h; at 10 µM; stronger effect = lower value
# [2] = modulators of MEP2-GFP levels in yeast, primary screen, S. cerevisiae, multiplex flow cytometry (AID 1867;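 active = GFP response, as percent of the DMSO control, above the screen-wide mean plus 3 SD, about 139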;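 also: median GFP channel fluorescence of barcode-gated MEP2-GFP cells measured by flow cytometry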); details: S. cerevisiae MEP2-GFP strain, 3 h, at 10 µM, stronger effect = higher value, 100% means same as DMSO wells
# [3] = modulators of CIT2-GFP expression in yeast, primary screen, S. cerevisiae, GFP fusion, multiplex flow cytometry (AID 1870;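 active = percent response above a set limit, the screen-wide mean plus 3 SD, cut at about 130% in these data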;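 also: barcoded CIT2-GFP strain pooled with four other GFP strains with rapamycin as positive control; median GFP fluorescence per well over plate mean of DMSO wells so 100% = DMSO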); details: 3 h, at 10 µM, stronger effect = higher value
# [4] = modulators of LAP4-GFP expression in yeast, primary screen, S. cerevisiae, multiplex flow cytometry (AID 1873;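 active = GFP signal, as percent of the solvent control, above the screen mean plus 3 SD, about 149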); details: 3 h, at 10 µM, stronger effect = higher value
# [5] = modulators of AGP1-GFP expression in yeast TOR pathway, primary screen, cell-based, multiplex flow cytometry, S. cerevisiae (AID 1887;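 active = GFP signal above the screen-wide mean plus 3 SD, that is over about 124.5% of the solvent control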;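 also: AGP1-GFP fusion strain of S. cerevisiae within a five-strain barcoded multiplex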); details: 3 h, at 10 µM, stronger effect = higher value
# [6] = inhibitors of CD8+ T cell-vesicle binding, pilot screen, LFA-1/ICAM-1 modulator project, MLPCN validation set, flow cytometry (AID 2523;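 active = response below a set limit, under 55% cells CD8-positive and vesicle-bound, and CD8 cells' 90th-percentile brightness under 279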;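 as to vesicle binding response: mean PE anti-B7-1 fluorescence of CD8+ cells relative to row control; 100% = QL9-loaded vesicles with DMSO vehicle in the same plate row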); details: 2C mouse CD8+ T cells, at 7 µM, stronger effect = lower value; double positive events: measured here: CD8+/vesicle+ event percentage
# [7] = target: Integrin beta-1 (Homo sapiens) + Integrin alpha-4 (Homo sapiens) (UniProt P13612+P05556); test: inhibition of HUTS-21 binding to VLA-4, pilot screen, VLA-4 allosteric modulator project, U937 cells, HUTS-21 mAb, flow cytometry, validation set (AID 2674;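 active = inhibition above 50%, about 3 SD of the validation set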;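 also: antibody binding induced by the VLA-4 ligand LDV present at three times its Kd; 0% = LDV ligand with antibody and no compound and 100% = antibody without LDV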); details: HUTS-21 LIBS mAb binding, at 6.7 µM, stronger effect = higher value, binding induced by LDV ligand
# [8] = superoxide lowering in aged yeast cells, pilot screen, validation compound set (AID 2706;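 active = superoxide response below 65% of plate, a cut near 3 SD across the whole screen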;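 also: yeast exposed to compound for one week at 30 degrees C before staining; 100% = mean of all compound wells on the same plate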); details: S. cerevisiae aging, superoxide DHE fluorescence; at 10 µM, stronger effect = lower value
# [9] = target: Beta-adrenergic receptor kinase 1 (Homo sapiens) (UniProt P25098); test: GRK2 binders displacing RNA aptamer, biochemical, validation, human GRK2, bead flow cytometry (AID 488806;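 active = aptamer binding inhibition above 30%, about 3 SD of noise from non-fluorescent compounds; inactive = inhibition at or below 30%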); details: bead-bound GRK2, FAM-aptamer displacement, at 10 µM, stronger effect = higher value
# [10] = target: AP-2 complex subunit beta (Homo sapiens) (UniProt P63010); test: inhibitors of arrestin peptide binding to AP2, pilot screen, biochemical, validation set, GST-AP2 beads, flow cytometry (AID 504541;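 active = inhibition above 54%, about 3 SD of non-fluorescent compounds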;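 also: AP2 carries R879A mutation and is captured from E. coli lysate; bead-bound FITC arrestin peptide fluorescence measuring arrestin peptide binding to AP2; 0% = DMSO wells and 100% = excess unlabeled arrestin peptide control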); details: FITC arrestin peptide, at 10 µM, stronger effect = higher value, AP2 beta2 appendage fragment, R879A mutant
# [11] = yeast V-ATPase proton transport modulators, S. cerevisiae, pHLuorin, HTS validation (AID 504600; in the data active = response above about 15%;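 also: plate controls were DMSO for no effect and reference compound for full effect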); details: S. cerevisiae pHLuorin cytosolic pH, at 10 µM, stronger effect = higher value
# [12] = tested on: anti-desmoglein-3 scFv antibody binding to human DSG3; test: inhibitors of anti-DSG3 scFv binding to DSG3, pilot screen, biochemical, validation compound set, bead-based, flow cytometry (AID 588368;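 active = binding below the plate cutoff, the plate median minus 3 SD, with a reading above zero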;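 also: signal is the median channel fluorescence of bead-bound GFP antibody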); details: Protein G beads, DSG3-Fc, scFv-GFP binding, at 10 µM, stronger effect = lower value
# [13] = inhibitors of fungal efflux pumps CDR1, CDR2, MDR1, pilot screen, validation compound set, multiplex, phenotypic (AID 588506);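 also: Nile Red retained in cells so higher fluorescence means more efflux inhibition; 0 = negative control wells and 1 = enniatin B 25 µM full block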; details: S. cerevisiae pump-expressing triplex, Nile Red efflux flow cytometry; at 10 µM; stronger effect = higher value; the pumps come from Candida albicans
# [14] = target: ATP-binding cassette sub-family B member 6 (Homo sapiens) (UniProt Q9NP58); test: ABCB6 transporter inhibitors, pilot screen, K562-ABCB6 cells, flow cytometry, validation set (AID 588550;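 active = inhibition above the screen-wide mean plus 3 SD, about 51%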;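 also: 0% = DMSO wells and 100% = benzethonium chloride 70 µM positive control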); details: K562-ABCB6 porphyrin accumulation, 1 h, at 10 µM, stronger effect = higher value
# [15] = promoters of myeloid differentiation in arrested cells, primary screen, cell-based, GFP/MAC1 double positive, flow cytometry, validation set (AID 588685;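 active = differentiation response of at least 50%, scaled between solvent and reference control, from cells with both markers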;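 also: compound exposure lasts four days before antibody staining and flow analysis; 0% = DMSO wells and 100% = 5 µM fulvestrant positive control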); details: ER-HoxA9 marrow cells, stronger effect = higher value, normalized: vehicle 0, fulvestrant 100
# ATP-binding cassette sub-family B member 6 (Homo sapiens), sequence (Q9NP58 whole entry, looked up): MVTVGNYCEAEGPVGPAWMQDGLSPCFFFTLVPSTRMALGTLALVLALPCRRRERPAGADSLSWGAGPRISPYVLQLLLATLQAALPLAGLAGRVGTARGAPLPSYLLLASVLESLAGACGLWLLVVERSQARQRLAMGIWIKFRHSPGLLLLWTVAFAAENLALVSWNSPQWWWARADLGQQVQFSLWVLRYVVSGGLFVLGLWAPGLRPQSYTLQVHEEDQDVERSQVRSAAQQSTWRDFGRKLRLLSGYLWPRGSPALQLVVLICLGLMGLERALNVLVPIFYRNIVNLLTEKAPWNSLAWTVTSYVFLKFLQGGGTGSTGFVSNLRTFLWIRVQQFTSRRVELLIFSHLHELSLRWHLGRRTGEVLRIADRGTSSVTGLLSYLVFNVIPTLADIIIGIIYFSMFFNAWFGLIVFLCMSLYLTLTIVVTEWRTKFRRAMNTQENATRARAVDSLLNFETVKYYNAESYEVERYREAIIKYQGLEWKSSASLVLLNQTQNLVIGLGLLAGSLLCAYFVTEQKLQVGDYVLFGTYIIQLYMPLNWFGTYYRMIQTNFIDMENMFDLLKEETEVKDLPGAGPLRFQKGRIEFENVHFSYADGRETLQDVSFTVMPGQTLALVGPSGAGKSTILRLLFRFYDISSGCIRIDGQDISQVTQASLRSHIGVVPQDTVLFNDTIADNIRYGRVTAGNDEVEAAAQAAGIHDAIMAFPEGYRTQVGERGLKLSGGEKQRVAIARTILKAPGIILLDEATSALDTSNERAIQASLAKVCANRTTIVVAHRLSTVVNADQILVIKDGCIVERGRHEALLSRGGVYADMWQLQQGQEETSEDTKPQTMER
# Integrin beta-1 (Homo sapiens) + Integrin alpha-4 (Homo sapiens), sequence (P05556 whole entry, looked up): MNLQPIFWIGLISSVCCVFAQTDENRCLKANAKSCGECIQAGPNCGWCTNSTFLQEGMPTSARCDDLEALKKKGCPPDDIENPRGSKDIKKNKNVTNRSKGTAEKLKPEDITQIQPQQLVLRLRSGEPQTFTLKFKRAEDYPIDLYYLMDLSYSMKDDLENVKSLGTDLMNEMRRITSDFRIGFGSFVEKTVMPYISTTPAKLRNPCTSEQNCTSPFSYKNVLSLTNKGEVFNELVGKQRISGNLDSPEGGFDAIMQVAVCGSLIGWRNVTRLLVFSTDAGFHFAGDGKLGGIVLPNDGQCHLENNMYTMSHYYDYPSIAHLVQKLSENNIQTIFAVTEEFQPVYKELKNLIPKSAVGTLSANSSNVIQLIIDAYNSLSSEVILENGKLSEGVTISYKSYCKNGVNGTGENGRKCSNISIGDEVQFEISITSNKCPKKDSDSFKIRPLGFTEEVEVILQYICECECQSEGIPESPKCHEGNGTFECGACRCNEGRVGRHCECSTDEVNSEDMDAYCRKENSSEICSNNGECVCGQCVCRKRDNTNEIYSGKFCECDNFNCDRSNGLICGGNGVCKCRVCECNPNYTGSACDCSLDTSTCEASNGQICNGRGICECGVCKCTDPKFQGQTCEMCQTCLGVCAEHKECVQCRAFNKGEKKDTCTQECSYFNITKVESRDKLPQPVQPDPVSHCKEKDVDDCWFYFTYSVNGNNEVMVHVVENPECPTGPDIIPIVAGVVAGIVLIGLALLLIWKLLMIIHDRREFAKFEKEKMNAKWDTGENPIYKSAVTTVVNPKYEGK
# Integrin beta-1 (Homo sapiens) + Integrin alpha-4 (Homo sapiens), sequence (P13612 whole entry, looked up): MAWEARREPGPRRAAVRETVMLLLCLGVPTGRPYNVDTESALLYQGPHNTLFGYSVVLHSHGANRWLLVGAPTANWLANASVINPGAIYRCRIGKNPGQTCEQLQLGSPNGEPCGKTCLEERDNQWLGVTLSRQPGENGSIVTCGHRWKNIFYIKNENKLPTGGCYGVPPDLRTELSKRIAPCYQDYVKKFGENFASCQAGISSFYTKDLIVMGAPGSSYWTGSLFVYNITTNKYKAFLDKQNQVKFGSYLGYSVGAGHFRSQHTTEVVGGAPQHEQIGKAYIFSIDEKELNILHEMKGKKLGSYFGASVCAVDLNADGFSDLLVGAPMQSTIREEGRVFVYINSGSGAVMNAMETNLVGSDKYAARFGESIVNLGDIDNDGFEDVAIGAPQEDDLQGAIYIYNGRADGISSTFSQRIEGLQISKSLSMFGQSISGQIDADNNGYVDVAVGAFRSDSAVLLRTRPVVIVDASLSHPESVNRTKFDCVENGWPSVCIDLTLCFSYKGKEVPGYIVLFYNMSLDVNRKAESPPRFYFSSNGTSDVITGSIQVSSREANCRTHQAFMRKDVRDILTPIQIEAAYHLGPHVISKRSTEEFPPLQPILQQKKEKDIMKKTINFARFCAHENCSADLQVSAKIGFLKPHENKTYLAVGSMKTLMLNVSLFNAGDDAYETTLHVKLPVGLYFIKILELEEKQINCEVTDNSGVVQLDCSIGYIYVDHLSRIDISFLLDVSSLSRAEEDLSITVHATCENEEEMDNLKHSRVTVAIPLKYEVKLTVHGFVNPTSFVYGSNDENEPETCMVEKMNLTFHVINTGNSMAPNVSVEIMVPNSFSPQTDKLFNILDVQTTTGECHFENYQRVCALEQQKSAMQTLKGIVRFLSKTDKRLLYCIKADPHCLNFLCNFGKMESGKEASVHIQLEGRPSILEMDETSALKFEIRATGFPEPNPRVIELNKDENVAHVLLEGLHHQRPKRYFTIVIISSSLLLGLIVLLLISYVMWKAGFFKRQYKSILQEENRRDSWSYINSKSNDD
# Beta-adrenergic receptor kinase 1 (Homo sapiens), sequence (P25098 whole entry, looked up): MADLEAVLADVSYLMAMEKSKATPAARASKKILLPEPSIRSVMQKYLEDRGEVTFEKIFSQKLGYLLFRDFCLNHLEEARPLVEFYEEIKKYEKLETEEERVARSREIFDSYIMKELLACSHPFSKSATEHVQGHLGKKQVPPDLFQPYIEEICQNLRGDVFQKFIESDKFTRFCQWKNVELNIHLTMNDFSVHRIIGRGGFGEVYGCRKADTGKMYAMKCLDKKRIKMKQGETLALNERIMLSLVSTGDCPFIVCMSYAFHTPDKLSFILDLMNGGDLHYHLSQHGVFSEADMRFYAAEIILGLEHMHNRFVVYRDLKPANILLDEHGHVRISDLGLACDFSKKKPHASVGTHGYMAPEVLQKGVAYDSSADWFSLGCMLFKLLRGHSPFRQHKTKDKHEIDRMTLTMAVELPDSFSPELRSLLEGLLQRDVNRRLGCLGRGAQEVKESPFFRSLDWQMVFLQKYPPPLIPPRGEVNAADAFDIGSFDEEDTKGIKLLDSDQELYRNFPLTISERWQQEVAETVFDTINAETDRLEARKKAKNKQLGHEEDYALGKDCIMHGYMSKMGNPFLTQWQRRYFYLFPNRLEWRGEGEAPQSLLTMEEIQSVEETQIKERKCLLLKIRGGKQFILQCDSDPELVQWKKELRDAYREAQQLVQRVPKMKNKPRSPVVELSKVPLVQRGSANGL
# AP-2 complex subunit beta (Homo sapiens), sequence (P63010 whole entry, looked up, the tested form may be a part, one chain of several): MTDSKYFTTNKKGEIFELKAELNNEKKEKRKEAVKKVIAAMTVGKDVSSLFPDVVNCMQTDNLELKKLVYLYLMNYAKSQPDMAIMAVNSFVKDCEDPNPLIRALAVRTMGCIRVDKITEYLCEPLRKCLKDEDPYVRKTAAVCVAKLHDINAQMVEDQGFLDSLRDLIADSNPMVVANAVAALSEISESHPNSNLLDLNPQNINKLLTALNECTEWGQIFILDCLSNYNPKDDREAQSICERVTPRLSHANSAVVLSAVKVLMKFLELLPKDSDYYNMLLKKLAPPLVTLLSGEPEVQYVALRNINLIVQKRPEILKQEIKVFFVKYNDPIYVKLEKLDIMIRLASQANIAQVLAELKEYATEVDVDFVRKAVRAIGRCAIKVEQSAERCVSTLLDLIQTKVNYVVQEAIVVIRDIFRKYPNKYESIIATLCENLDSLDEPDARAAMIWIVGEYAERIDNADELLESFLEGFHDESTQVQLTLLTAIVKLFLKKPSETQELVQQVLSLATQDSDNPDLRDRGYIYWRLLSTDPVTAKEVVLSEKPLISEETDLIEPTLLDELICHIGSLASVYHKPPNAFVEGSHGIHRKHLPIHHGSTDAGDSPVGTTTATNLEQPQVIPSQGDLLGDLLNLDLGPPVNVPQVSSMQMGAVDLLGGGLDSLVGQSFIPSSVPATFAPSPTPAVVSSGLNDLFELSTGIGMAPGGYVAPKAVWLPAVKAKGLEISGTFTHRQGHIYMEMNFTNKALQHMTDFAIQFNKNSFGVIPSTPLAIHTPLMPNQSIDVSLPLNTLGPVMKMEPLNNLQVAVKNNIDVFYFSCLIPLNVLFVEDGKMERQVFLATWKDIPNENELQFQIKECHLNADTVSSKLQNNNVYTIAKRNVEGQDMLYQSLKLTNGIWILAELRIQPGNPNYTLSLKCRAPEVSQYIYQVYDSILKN
SMILES,percent of DMSO control GFP [1],GFP response vs DMSO [2],percent response of DMSO control [3],GFP response vs DMSO [4],"GFP response, % of DMSO [5]",double positive events [6],vesicle binding response [6],inhibition [7],superoxide response (% of plate) [8],aptamer binding inhibition [9],inhibition [10],response [11],binding (% of control) [12],efflux inhibition (fraction of control) [13],inhibition [14],differentiation response [15]
CCOC(=O)C(=O)Nc1ccc(Oc2ccccc2)cc1,96.8% (inactive),105% (inactive),101% (inactive),106% (inactive),97.8% (inactive),61.7%,101% (inactive),18.4% (inactive),101% (inactive),3% (inactive),9.79% (inactive),1.03% (inactive),105% (inactive),-0.05 (inactive),4% (inactive),-26% (inactive)
CCOC(=O)c1ccc2[nH]c(C)c(CCC(C)=O)c(=O)c2c1,102% (inactive),98.9% (inactive),109% (inactive),88.3% (inactive),97.9% (inactive),57.1%,228% (inactive),0.69% (inactive),91.5% (inactive),1% (inactive),1.85% (inactive),6.01% (inactive),108% (inactive),-0.12 (inactive),6% (inactive),-11.5% (inactive)
CC(C)NCC(O)COc1ccc(CC(N)=O)cc1 (stereo not given),99.2% (inactive),100% (inactive),105% (inactive),97.3% (inactive),99.1% (inactive),61.8%,127% (inactive),-2.53% (inactive),82.7% (inactive),2% (inactive),-8.74% (inactive),0.46% (inactive),101% (inactive),-0.39 (inactive),6% (inactive),-2.69% (inactive)
C[N+]12CCC(CC1)C(OC(=O)C(O)(c1ccccc1)c1ccccc1)C2 (stereo not given),96.8% (inactive),96.9% (inactive),99.8% (inactive),100% (inactive),95.8% (inactive),60.6%,211% (inactive),2.56% (inactive),104% (inactive),-2% (inactive),-2.25% (inactive),2.36% (inactive),102% (inactive),-0.35 (inactive),10% (inactive),-21.2% (inactive)
Cn1c2c(c(=O)[nH]c1=O)C(c1ccc(O)cc1)C1=C(N2)c2ccccc2C1=O (stereo not given),99% (inactive),97.9% (inactive),101% (inactive),87.3% (inactive),94.6% (inactive),62.7%,228% (inactive),-3.04% (inactive),92.2% (inactive),-2% (inactive),8.12% (inactive),-0.45% (inactive),96.9% (inactive),-0.01 (inactive),9% (inactive),11.1% (inactive)
CC(=O)OCC(=O)[C@@]12OC(C)(C)O[C@@H]1C[C@H]1[C@@H]3C[C@H](F)C4=CC(=O)C=C[C@]4(C)[C@@]3(F)[C@@H](O)C[C@@]12C,104% (inactive),107% (inactive),106% (inactive),100% (inactive),105% (inactive),64.6%,212% (inactive),3.49% (inactive),94.7% (inactive),0% (inactive),2.71% (inactive),1.38% (inactive),91.8% (inactive),0.03 (inactive),8% (inactive),19.2% (inactive)
Cc1ccccc1C(OCCN(C)C)c1ccccc1 (stereo not given),101% (inactive),98.9% (inactive),102% (inactive),85.3% (inactive),94.6% (inactive),51.2%,111% (inactive),10.9% (inactive),106% (inactive),1% (inactive),-8.71% (inactive),9.28% (inactive),98.7% (inactive),0.03 (inactive),4% (inactive),-22.8% (inactive)
CN(CCc1cnn(C)c1)Cc1nc(CC2CC2)no1,101% (inactive),101% (inactive),110% (inactive),105% (inactive),105% (inactive),58.1%,194% (inactive),-11.4% (inactive),106% (inactive),2% (inactive),23.6% (inactive),-2.33% (inactive),104% (inactive),-0.16 (inactive),8% (inactive),-9.89% (inactive)
CC(C)NCC(O)COc1ccc(CCOCC2CC2)cc1 (stereo not given),103% (inactive),102% (inactive),109% (inactive),111% (inactive),108% (inactive),63.7%,215% (inactive),-10.5% (inactive),93.3% (inactive),-6% (inactive),-20.5% (inactive),9.7% (inactive),103% (inactive),0.03 (inactive),-3% (inactive),7.13% (inactive)
COc1cccc(OCc2cc(C3Nc4ccccc4C(=O)N3Cc3ccco3)ccc2OC)c1 (stereo not given),106% (inactive),99.9% (inactive),104% (inactive),92.3% (inactive),88.9% (inactive),53.2%,127% (inactive),3.49% (inactive),99.1% (inactive),4% (inactive),-4.8% (inactive),0% (inactive),96.5% (inactive),0.03 (inactive),3% (inactive),-9.89% (inactive)
